This is one part of a sample in which hits are shown more often than they occur.
Shiga toxin inh – A qHTS for Small Molecule Inhibitors of Shiga Toxin; Vero cells, Shiga toxin protein synthesis inhibition reporter; inhibition, % at 38.7 µM; 9.2% of 290,000 active; in the data active means inhibition mostly above about 28%, no sharp cut-off; inactive means mostly below about 43%; further: 0% is about no effect
RE007 growth inh – qHTS Assay for Inhibitors of the HIV-1 protein Vpr | S. pombe RE007 Vpr strain, BacTiter-Glo ATP luminescence, 24 h | AID 651644, 2012 | 0.21% of 360,000 active | Potency, µM (titrated, usually from 92.2 µM), inactives show at the top dose activity change, negative = less growth, actives largely listed as inhibitors; active means well fitted falling curve with a large enough effect; inconclusive means small, poorly fitted or top-dose-only effect; inactive means no such curve, though single readings can be large or run the other way; further: potency means the concentration at half of the fitted maximal effect; on the % scale 0 is the no-effect control and ±100 the full control effect; nearly all actives have a fitted effect of over 50% in size
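Fission yeast strain RE007, carrying one chromosomally integrated HIV-1 vpr copy, was seeded at OD 0.01 in PMG+AL medium with 23 nL pinned compound. After 24 h at 30 °C and 99% humidity, viability was read by BacTiter-Glo luminescence.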
Cycloheximide cs – Cycloheximide Counterscreen for Small Molecule Inhibitors of Shiga Toxin | cell reporter, cycloheximide protein synthesis inhibition counterscreen | max response, % | 12% of 300,000 active | AID 2314, 2010; in the data active means max response mostly above about 13%, no sharp cut-off; inactive means mostly below about 14%; further: read at 38.3 µM for the half of the compounds with a filed dose; 0% is about no effect
FBPA Giardia inh – qHTS Assay for Inhibitors of Fructose-1,6-bisphosphate Aldolase from Giardia Lamblia; A8B2U2; purified Giardia FBPA; Potency, µM (top dose mostly 59.6 µM), without a hit: at the highest dose activity, negative = inhibition, most hits filed as inhibitors; 0.71% of 290,000 active; AID 2451, 2010; further: potency means the concentration at half of the fitted maximal effect; on the % scale 0 is the no-effect control and ±100 the full control effect; nearly all actives have a fitted effect of over 55% in size
Target sequence (A8B2U2 whole entry, looked up): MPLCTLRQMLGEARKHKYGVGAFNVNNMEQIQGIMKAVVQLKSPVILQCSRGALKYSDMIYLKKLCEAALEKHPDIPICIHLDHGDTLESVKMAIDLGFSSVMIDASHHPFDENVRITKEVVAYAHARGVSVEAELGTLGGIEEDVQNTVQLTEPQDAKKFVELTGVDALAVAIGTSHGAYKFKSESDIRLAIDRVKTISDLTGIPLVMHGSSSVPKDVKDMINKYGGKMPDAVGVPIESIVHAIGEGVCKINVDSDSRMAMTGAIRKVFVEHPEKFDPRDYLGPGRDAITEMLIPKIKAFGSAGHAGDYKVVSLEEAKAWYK
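Giardia FBPA (40 nM reagent) was preincubated 10 min at RT with compound (up to 57.5 uM final), then substrate plus GAPDH/TPI/NAD/arsenate coupling system with diaphorase/resazurin was added; resorufin fluorescence (525/598 nm) was read after 20 min.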
Tb PYK inh – qHTS of Trypanosoma Brucei Inhibitors | 0.12% of 410,000 active | TbPYK enzyme, Kinase-Glo Plus ATP luminescence, 45 min | Potency, µM (series often up to 76.8 µM), inactives show at the highest dose activity, negative = inhibition, most hits filed as inhibitors; further: potency means the concentration at half of the fitted maximal effect; on the % scale 0 is the no-effect control and ±100 the full control effect; nearly all actives have a fitted effect of over 50% in size
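Luminescence from Kinase-Glo Plus, added after a 45-minute room-temperature reaction, served as the end-point read-out. The enzyme and substrate were preincubated with compound before ADP (130 uM final) initiated turnover. Concentration-effect curves came from normalized qHTS data.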
LmPK inhibitor – qHTS Assay for Inhibitors of Leishmania Mexicana Pyruvate Kinase (LmPK) | Q27686 | purified LmPK, Kinase-Glo ATP luminescence, 1 h | Potency, µM (series often up to 57.5 µM), for the others: top-dose activity change, negative = inhibition, hits mostly inhibitors | 0.37% of 290,000 active | AID 1721, 2009; further: potency means the concentration at half of the fitted maximal effect; on the % scale 0 is the no-effect control and ±100 the full control effect
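Purified LmPK (0.1 nM) with 0.5 mM PEP and 0.1 mM ADP in imidazole buffer pH 7.2 with MgCl2/KCl, 1 h at room temperature. ATP formed was read by luciferase luminescence and normalized to no-enzyme and uninhibited controls.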
The depositor's hits bear a star; ? = inconclusive; / = no result shown; + = active, no number; [ ] = another dose, or the depositor's remark. Unless noted, the call rests on the fitted dose curve; in most records, active means well fitted curve in the direction sought with a large enough effect; inconclusive means small, poorly fitted or top-dose-only effect, or another doubt; inactive means no such curve, though single readings can be large; an effect the other way counts as inactive or inconclusive.

SMILES	Shiga toxin inh	RE007 growth inh	Cycloheximide cs	FBPA Giardia inh	Tb PYK inh	LmPK inhibitor
Brc1cccc(-c2nnc(-c3ccccc3)o2)c1	55*	-22%	27*	0%	3%	-18%
COCCN(C(=O)Nc1ccccc1)c1ccccc1	49	-13%	5	0%	6%	1%
Cc1ccc(NC(=O)C2CCCN(S(=O)(=O)c3c(C)n[nH]c3C)C2)c(C)c1 (configuration not stated)	/	/	/	/	0%	/
Cc1ccc(/C=C/C(=O)Nc2ccccc2C(N)=O)cc1	63*	-24%	46*	-1%	-3%	-17%
CCSc1nnc(NC(=O)C2CC(=O)N(Cc3ccccc3)C2)s1 (configuration not stated)	-10	-15%	10	-12%	1%	-16%
O=C(NCc1ccccc1Cl)C(=O)c1cn(CC(=O)N2CCOCC2)c2ccccc12	-9	11%	7	/	1%	-6%
Cc1ccc(C)c(C(=O)CSc2n[nH]c(C)n2)c1	-27	6%	6	?	?	3%
COc1ccc(Br)cc1C1Nc2cccc3cccc(c23)N1	/	-10%	30*	-28%	-7%	1%
Cc1ccc(-n2ncc3c(NC4CCCCCC4)ncnc32)cc1	/	/	/	/	-1%	/
Cc1ccccc1C(=O)Nc1nnc(-c2ccco2)o1	57*	-2%	33*	12%	1%	-27%
O=C1C(Cl)=C(NC2CCCCC2)C(=O)N1c1ccc(Cl)cc1	53*	1%	25*	-1%	2%	0%
O=C(Nc1nc2cc3c(cc2s1)OCCO3)c1ccco1	-14	?	-8	/	-18%	-27%
COc1ccc(OC)c(NC(=O)CCN2C(=O)c3ccccc3C2=O)c1	-9	8%	-1	5%	-9%	1%
CN(C)c1ccc(/C=C/c2ccncc2)cc1	68*	-8%	32*	-8%	2%	-3%
CC(C)C[C@H](NC(=O)[C@@H]1CCCN1C(=O)[C@H](Cc1ccccc1)NC(=O)[C@H](C)NC(=O)[C@H](CCC(=O)O)NC(=O)[C@H](C)NC(=O)[C@H](CO)NC(=O)[C@H](CCC(=O)O)NC(=O)[C@H](CC(=O)O)NC(=O)[C@H](CCC(=O)O)NC(=O)[C@H](C)NC(=O)CNC(=O)[C@H](CC(N)=O)NC(=O)[C@@H]1CCCN1C(=O)[C@H](Cc1ccc(O)cc1)NC(=O)[C@@H](NC(=O)[C@H](CCCCN)NC(=O)[C@@H](NC(=O)[C@@H]1CCCN1C(=O)[C@@H](N)CCCNC(=N)N)C(C)C)C(C)C)C(=O)N[C@@H](CCC(=O)O)C(=O)N[C@@H](Cc1ccccc1)C(=O)O	7	/	-6	1%	/	/
Nc1nc(Sc2c([N+](=O)[O-])cc(C(F)(F)F)cc2[N+](=O)[O-])n[nH]1	48*	-9%	11	-11%	-1%	1%
CCC(C)(C)c1ccc(OC(=O)c2cccnc2Cl)cc1	124*	16%	38*	-4%	3%	-1%
C(=N\Nc1ccccc1)/c1nc2ccccc2s1	135*	-5%	64*	7%	0%	-6%
CCOc1ccc(C(=O)OCC(=O)Nc2ccc(SC(F)F)cc2)cc1OCC	-9	/	-6	8%	-18%	-6%
CCOC(=O)c1ccc(NC(=O)CCOc2ccc(C)cc2)cc1	-12	2%	-2	-5%	-8%	-4%
Oc1ccc(Cl)cc1C1C=C(c2ccc3c(c2)OCO3)NC(c2cc(Br)ccc2F)N1 (configuration not stated)	83*	/	31*	/	/	/
O=C(COC(=O)CCC(=O)c1cccs1)NC1CCCCC1	/	-7%	/	/	-9%	/
CCOC(=O)NC1(NCc2ccccc2)Oc2ccccc2O1	-1	-21%	16*	-14%	-19%	-7%
COc1cccc2cc(C(=O)c3ccc([N+](=O)[O-])cc3)oc12	22	-13%	23*	9%	-18%	1%
O=C(CSc1ccccc1)Nc1nc2ccccc2[nH]1	84*	15%	28*	-5%	-1%	-1%
SMILES	Shiga toxin inh	RE007 growth inh	Cycloheximide cs	FBPA Giardia inh	Tb PYK inh	LmPK inhibitor
CC(C)CNc1oc(-c2ccc(F)cc2)nc1C#N	40*	4%	16*	0%	-3%	5%
CCCSc1ncc(Cl)c(C(=O)Nc2nc3ccc(C)cc3s2)n1	/	/	/	/	2%	/
Cc1cc(C(=O)OCC(N)=O)c(C)n1-c1ccccc1	41*	5%	33*	3%	0%	2%
O=C(Nc1nnc(C2CC2)s1)c1cc2ccccc2o1	/	-8%	/	/	-5%	/
O=C(COC(=O)/C=C/c1ccc2c(c1)OCO2)Nc1ccccc1	93*	-21%	40*	0%	-2%	-4%
O=C1/C(=C/c2ccc([N+](=O)[O-])cc2)CCc2ccccc21	127*	/	71*	-6%	/	-19%
O=C(Nc1ccc(N2CCCC2)cc1)c1ccc(Br)o1	71*	6%	58*	-19%	-8%	-28%
CCCC(C)(C)C(=O)N1CCC1(C)C(=O)Nc1cccc2ccccc12 (configuration not stated)	/	3%[18.4 µM]	/	/	3%	/
CCC(=O)Nc1ccc(C(=O)n2ccc(C)n2)cc1	15	4%	7	-3%	1%	-3%
Cc1ccc(/C=N/NC(=O)c2c[nH]c3ccccc23)o1	72*	7%	20*	-1%	4%	0%
O=C(Nc1cccnc1Cl)c1cc2ccccc2o1	66*	-15%	38*	9%	3%	-12%
O=C(Oc1ccc2ccccc2c1Cl)N1CCCC1	59*	-16%	38*	-4%	-6%	-4%
C=CCn1c(NCc2ccc(N(C)C)cc2)nc2ccccc21	+	-1%	33*	-5%	0%	1%
Cn1c(-c2ccc3c(c2)OCO3)cnc1NCc1ccccc1	56	-4%	39*	/	29%	-2%
Cc1ccc(-c2nc(C#N)c(NCc3cccc4c3OCO4)o2)cc1	59*	7%	26*	-8%	-13%	3%
COc1ccc(-n2c(=O)c3sc4ccccc4c3n(Cc3ccccc3C)c2=O)cc1OC	/	/	/	/	-7%	/
O=C(CSc1nnc(-c2ccco2)n1Cc1ccccc1)c1ccccc1	72*	6%	38*	0%	-19%	2%
CN(CC1CCCN(CCc2ccccc2F)C1)C(=O)c1ccoc1 (configuration not stated)	10	8%	7	9%	2%	6%
CC(C(N)=O)N1C(=O)NC2(CCCc3ccccc32)C1=O (configuration not stated)	-7	-2%	-1	6%	2%	5%
O=C(CC(=O)c1ccccc1)Nc1ccc2c(c1)OCCO2	74*	4%	43*	1%	-14%	-15%
Cc1cc(Cl)ccc1NC(=O)C1CCCN(c2nnc(C)c3c(C)n(-c4ccccc4)nc23)C1 (configuration not stated)	/	/	/	/	-1%	/
CCOc1ccc(C2CC(=O)c3c([nH]c(C(=O)OCCOc4ccccc4)c3C)C2)cc1 (configuration not stated)	/	/	/	/	6%	/
COc1ccc(NC(=O)N2CCC(c3nc(-c4cccs4)no3)CC2)cc1	11	1%	19*	-2%	31%	1%
